Results as given in PubChem BioAssay AID1159580 (chemical genetic matrix, 2015).
“And” between values parts separate entries of the source, which are not always exact repeats. Equal values may be shown once. The whole screen tested about 5,500 compounds, of which about 2,000 (36%) were called active. Roughly 18% stayed inconclusive and do not appear here. Rule as the data show it: active = normalized growth mostly below about 0.91 (no sharp cut-off); inconclusive = no clear call, values can overlap the other calls; inactive = mostly above about 0.92. This is one part of the list.

Experiment: chemical genetic growth profiling, strain panel (AID 1159580);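 also: tested at 20 µM; growth read once vehicle control cultures reached saturation at 30 °C; 1 = growth at the plate median or of vehicle wells; lower values mean less growth of the strain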
Settings: S. cerevisiae deletion strains, growth OD

Measured: normalized growth

CC[N+](C)(C)c1cccc(O)c1
inactive: locus YJR075W, strain HOC1, hits give low values 0.985 and 1.04 | locus YKL009W, strain mrt4, hits give low values 1 | locus YKL068W, hits give low values 0.985 | locus YKL085W, strain MDH1 (second series), hits give low values 1 | locus YKL085W, strain MDH1, hits give low values 1 | locus YKL160W, strain elf1, hits give low values 1.06 | locus YKL190W, strain CNB1, hits give low values 1.01 | locus YKR001C, strain vps1, hits give low values 0.97 | locus YKR026C, strain gcn3, hits give low values 1 | locus YKR091W, strain srl3, hits give low values 1.01 | locus YLL001W, strain dnm1, hits give low values 1.06 | locus YLL026W, hits give low values 1 | locus YLL041C, strain sdh2, hits give low values 1.01 | locus YLR027C, strain aat2, hits give low values 1.02 | locus YLR039C, strain RIC1, hits give low values 0.993 | locus YLR058C, strain SHM2, hits give low values 0.982 | locus YLR102C, strain apc9, hits give low values 0.977 | locus YLR113W, strain HOG1, hits give low values 0.996 | locus YLR221C, strain rsa3, hits give low values 1.03 | locus YLR258W, strain gsy2, hits give low values 1.01 | locus YLR262C, strain YPT6 (second series), hits give low values 1.05 | locus YLR262C, strain YPT6, hits give low values 1 | locus YLR268W, strain sec22, hits give low values 0.917 | locus YLR320W, strain mms22, hits give low values 1.06 | locus YLR330W, strain CHS5, hits give low values 0.992 | locus YLR342W, strain FKS1 (second series), hits give low values 1.04 | locus YLR342W, strain FKS1, hits give low values 1.02 | locus YLR357W, strain rsc2, hits give low values 1.01 | locus YLR370C, strain arc18, hits give low values 1.01 | locus YLR371W, strain rom2, hits give low values 0.969 | locus YLR384C, strain iki3, hits give low values 0.996 | locus YLR418C, strain cdc73, hits give low values 0.954 | locus YML016C, strain PPZ1, hits give low values 0.992 | locus YML032C, strain rad52, hits give low values 0.954 | locus YML120C, strain ndi1, hits give low values 1.04 | locus YML124C, strain tub3, hits give low values 0.984 | locus YMR058W, strain fet3, hits give low values 1.02 | locus YMR078C, strain ctf18, hits give low values 0.96 | locus YMR125W, strain sto1, hits give low values 1.05 | locus YMR129W, hits give low values 1.01 | locus YMR205C, strain PFK2, hits give low values 1.04 | locus YMR223W, strain ubp8, hits give low values 0.996 | locus YMR231W, strain pep5, hits give low values 1 | locus YMR263W, strain SAP30, hits give low values 0.993 | locus YMR307W, strain GAS1, hits give low values 0.956 and 1.04 | locus YNL067W, strain RPL9B, hits give low values 0.975 | locus YNL071W, strain lat1, hits give low values 1.02 | locus YNL128W, strain TEP1, hits give low values 0.991
